# Assay results published in PMC4081100, “A DNA-binding-site landscape and regulatory network analysis for NAC transcription factors in Arabidopsis thaliana”.
# Experiments:
# Assay in all cases: universal protein binding microarray (PBM); transcription factors of Arabidopsis thaliana; high values mean tight binding
# GST-ANAC092(1-176) = molecular target: T1, GST-ANAC092(1-176) (Arabidopsis thaliana, UniProt Q9FKA0 1-176); settings: protein: recombinant; tags: GST; chain copies: 2; dsDNA, one strand shown
# T1 sequence: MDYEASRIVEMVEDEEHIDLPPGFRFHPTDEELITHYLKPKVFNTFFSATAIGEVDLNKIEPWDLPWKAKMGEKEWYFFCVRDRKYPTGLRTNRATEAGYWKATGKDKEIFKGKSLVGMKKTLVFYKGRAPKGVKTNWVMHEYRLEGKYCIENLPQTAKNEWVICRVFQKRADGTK
# In short: (§1)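 Cells were induced to make GST-tagged NAC-domain, full-length or DNA-binding-domain proteins, and zinc acetate was added for zinc-finger proteins. These proteins were purified on glutathione–Sepharose 4B, quantified by A280 or anti-GST western blot, and applied in duplicate at 200 to 500 nM final to custom all-10-mer Agilent 4 × 180K arrays that primer extension had made double-stranded. Binding is given as the normalised enrichment score (E-score) for scored gapped and ungapped 8-mers.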
# GST-NST2(1-184) = molecular target: T2, GST-NST2(1-184) (Arabidopsis thaliana, UniProt Q9M274 1-184); settings: protein: recombinant; tags: GST; chain copies: 2; dsDNA, one strand shown
# T2 sequence: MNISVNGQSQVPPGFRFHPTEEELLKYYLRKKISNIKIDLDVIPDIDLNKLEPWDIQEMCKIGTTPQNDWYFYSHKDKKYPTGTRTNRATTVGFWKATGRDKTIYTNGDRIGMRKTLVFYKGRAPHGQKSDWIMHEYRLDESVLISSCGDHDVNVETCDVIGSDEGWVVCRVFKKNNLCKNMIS
# In short: as §1
# GST-WRKY1(266-371) = GST-WRKY1(266-371) (Arabidopsis thaliana, UniProt Q9SI37 266-371); settings: protein: recombinant; tags: GST; dsDNA, one strand shown
# GST-WRKY1(266-371), sequence (Q9SI37 266-371): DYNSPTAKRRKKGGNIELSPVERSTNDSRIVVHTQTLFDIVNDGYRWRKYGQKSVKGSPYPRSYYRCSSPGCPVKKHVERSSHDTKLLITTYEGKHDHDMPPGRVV
# In short: as §1
# GST-ANAC019 NAC domain = molecular target: T3, GST-ANAC019 NAC domain (Arabidopsis thaliana, UniProt Q9C932 14-162); settings: protein: recombinant; tags: GST; chain copies: 2; dsDNA, one strand shown
# T3 sequence: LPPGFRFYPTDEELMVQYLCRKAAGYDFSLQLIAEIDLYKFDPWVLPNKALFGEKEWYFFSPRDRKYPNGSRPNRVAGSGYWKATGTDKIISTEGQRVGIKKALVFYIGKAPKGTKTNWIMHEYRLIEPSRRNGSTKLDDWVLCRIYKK
# In short: as §1
# [1] = molecular target: T4, GST-ANAC092(1-285) full length (Arabidopsis thaliana, UniProt Q9FKA0 1-285); settings: protein: recombinant; tags: GST; chain copies: 2; dsDNA, one strand shown
# T4 sequence: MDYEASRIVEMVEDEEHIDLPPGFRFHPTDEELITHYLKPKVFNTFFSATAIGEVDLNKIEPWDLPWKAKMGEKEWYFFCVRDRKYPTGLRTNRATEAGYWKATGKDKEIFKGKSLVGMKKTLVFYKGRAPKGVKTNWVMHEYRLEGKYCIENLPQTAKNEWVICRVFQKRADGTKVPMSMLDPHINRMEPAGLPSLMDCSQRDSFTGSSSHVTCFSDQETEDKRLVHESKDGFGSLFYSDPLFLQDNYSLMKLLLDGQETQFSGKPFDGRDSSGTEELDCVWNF
# In short: as §1
# GST-NAP(1-166) = molecular target: T5, GST-NAP(1-166) (Arabidopsis thaliana, UniProt O49255 1-166); settings: protein: recombinant; tags: GST; chain copies: 2; dsDNA, one strand shown
# T5 sequence: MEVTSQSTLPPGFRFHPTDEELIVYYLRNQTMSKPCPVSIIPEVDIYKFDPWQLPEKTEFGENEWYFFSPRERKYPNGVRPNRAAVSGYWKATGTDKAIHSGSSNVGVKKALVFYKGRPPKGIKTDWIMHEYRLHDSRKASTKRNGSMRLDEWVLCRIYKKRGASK
# In short: as §1
# GST-NTL6(1-168) = GST-NTL6(1-168) (Arabidopsis thaliana, UniProt Q9SCK6 1-168); settings: protein: recombinant; tags: GST; chain copies: 2; dsDNA, one strand shown
# GST-NTL6(1-168), sequence (Q9SCK6 1-168): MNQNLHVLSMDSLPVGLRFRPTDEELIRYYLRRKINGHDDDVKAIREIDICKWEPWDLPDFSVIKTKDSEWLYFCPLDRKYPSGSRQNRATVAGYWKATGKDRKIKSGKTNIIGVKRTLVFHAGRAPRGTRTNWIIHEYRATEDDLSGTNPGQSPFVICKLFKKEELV
# In short: as §1
# GST-ATAF1 NAC domain = molecular target: T6, GST-ATAF1 NAC domain (Arabidopsis thaliana, UniProt Q39013 7-158); settings: protein: recombinant; tags: GST; chain copies: 2; dsDNA, one strand shown
# T6 sequence: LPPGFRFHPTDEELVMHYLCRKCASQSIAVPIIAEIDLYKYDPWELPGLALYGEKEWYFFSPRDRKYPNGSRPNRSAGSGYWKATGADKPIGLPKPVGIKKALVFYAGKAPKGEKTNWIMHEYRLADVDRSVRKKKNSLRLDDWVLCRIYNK
# In short: as §1
# GST-ANAC055(1-171) = molecular target: T7, GST-ANAC055(1-171) (Arabidopsis thaliana, UniProt Q9LDY8 1-171); settings: protein: recombinant; tags: GST; chain copies: 2; dsDNA, one strand shown
# T7 sequence: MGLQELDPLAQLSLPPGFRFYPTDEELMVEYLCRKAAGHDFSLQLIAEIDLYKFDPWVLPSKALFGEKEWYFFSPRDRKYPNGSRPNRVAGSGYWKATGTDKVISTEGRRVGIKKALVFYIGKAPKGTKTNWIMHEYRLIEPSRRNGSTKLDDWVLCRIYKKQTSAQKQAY
# In short: as §1
# GST-NTL8 NAC domain = molecular target: T8, GST-NTL8 NAC domain (Arabidopsis thaliana, UniProt Q9XIN7 14-156); settings: protein: recombinant; tags: GST; chain copies: 2; dsDNA, one strand shown
# T8 sequence: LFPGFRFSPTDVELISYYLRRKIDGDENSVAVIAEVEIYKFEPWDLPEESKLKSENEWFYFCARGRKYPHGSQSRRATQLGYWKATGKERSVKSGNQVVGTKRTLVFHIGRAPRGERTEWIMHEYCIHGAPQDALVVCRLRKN
# In short: as §1
sequence,measurement,setting,value
GGGTCAAA,binding signal,GST-ANAC092(1-176),0.0694 E-score
same,binding signal,GST-NST2(1-184),0.0921 E-score
same,binding signal,GST-WRKY1(266-371),0.48 E-score
AGTCAAGG,binding signal,GST-ANAC092(1-176),0.104 E-score
same,binding signal,GST-ANAC019 NAC domain,0.0733 E-score
same,binding signal,[1],0.139 E-score
same,binding signal,GST-NAP(1-166),0.0507 E-score
same,binding signal,GST-NST2(1-184),0.0876 E-score
same,binding signal,GST-WRKY1(266-371),0.475 E-score
AGTTGACC,binding signal,GST-NTL6(1-168),0.0645 E-score
same,binding signal,GST-WRKY1(266-371),0.49 E-score
AAGTCAGC,binding signal,GST-NTL6(1-168),0.14 E-score
same,binding signal,GST-WRKY1(266-371),0.459 E-score
GACCGGTC,binding signal,GST-WRKY1(266-371),0.445 E-score
CTGACCGC,binding signal,GST-ANAC092(1-176),0.0725 E-score
same,binding signal,GST-WRKY1(266-371),0.425 E-score
CCGGTCAA,binding signal,GST-WRKY1(266-371),0.493 E-score
TGACCAAA,binding signal,GST-ANAC092(1-176),0.0758 E-score
same,binding signal,[1],0.126 E-score
same,binding signal,GST-WRKY1(266-371),0.457 E-score
GTCAATGA,binding signal,GST-NTL6(1-168),0.0646 E-score
same,binding signal,GST-WRKY1(266-371),0.466 E-score
CTCTTGAC,binding signal,GST-ANAC092(1-176),0.059 E-score
same,binding signal,GST-ANAC019 NAC domain,0.0833 E-score
same,binding signal,GST-ATAF1 NAC domain,0.0783 E-score
same,binding signal,GST-NAP(1-166),0.0978 E-score
same,binding signal,GST-WRKY1(266-371),0.449 E-score
AAGACCAG,binding signal,GST-WRKY1(266-371),0.427 E-score
AGGTCGTC,binding signal,GST-WRKY1(266-371),0.416 E-score
AAAGGTCA,binding signal,GST-ANAC092(1-176),0.0939 E-score
same,binding signal,GST-ANAC055(1-171),0.106 E-score
same,binding signal,GST-ATAF1 NAC domain,0.137 E-score
same,binding signal,[1],0.0795 E-score
same,binding signal,GST-NTL8 NAC domain,0.154 E-score
same,binding signal,GST-WRKY1(266-371),0.424 E-score
CCCTTGAC,binding signal,GST-ANAC092(1-176),0.0597 E-score
same,binding signal,GST-NTL6(1-168),0.0561 E-score
same,binding signal,GST-ANAC019 NAC domain,0.0511 E-score
same,binding signal,GST-NAP(1-166),0.067 E-score
same,binding signal,GST-NTL8 NAC domain,0.151 E-score
same,binding signal,GST-WRKY1(266-371),0.459 E-score
CTGGTCAA,binding signal,GST-ANAC092(1-176),0.0676 E-score
same,binding signal,GST-WRKY1(266-371),0.488 E-score
GCATTGAC,binding signal,GST-ANAC092(1-176),0.0797 E-score
same,binding signal,GST-ATAF1 NAC domain,0.0849 E-score
same,binding signal,GST-NST2(1-184),0.0561 E-score
same,binding signal,GST-WRKY1(266-371),0.47 E-score
CTGACTTA,binding signal,GST-NTL6(1-168),0.195 E-score
same,binding signal,GST-WRKY1(266-371),0.42 E-score
GGTCAACC,binding signal,GST-ANAC092(1-176),0.144 E-score
same,binding signal,GST-ANAC019 NAC domain,0.0527 E-score
same,binding signal,GST-ATAF1 NAC domain,0.0896 E-score
same,binding signal,[1],0.061 E-score
same,binding signal,GST-WRKY1(266-371),0.491 E-score
GCGTGGAC,binding signal,GST-ANAC092(1-176),0.0916 E-score
same,binding signal,GST-ANAC019 NAC domain,0.0892 E-score
same,binding signal,[1],0.19 E-score
same,binding signal,GST-WRKY1(266-371),0.404 E-score
AGGTCAGA,binding signal,GST-NTL6(1-168),0.0962 E-score
same,binding signal,GST-WRKY1(266-371),0.449 E-score
AGTCCACG,binding signal,GST-ANAC092(1-176),0.062 E-score
same,binding signal,GST-ANAC019 NAC domain,0.0759 E-score
same,binding signal,GST-WRKY1(266-371),0.438 E-score
AGGTTTCC,binding signal,GST-NTL6(1-168),0.052 E-score
same,binding signal,GST-ANAC019 NAC domain,0.0846 E-score
same,binding signal,GST-NST2(1-184),0.0833 E-score
same,binding signal,GST-NTL8 NAC domain,0.457 E-score
GGTCAACA,binding signal,GST-NST2(1-184),0.0705 E-score
same,binding signal,GST-WRKY1(266-371),0.493 E-score
ACGGTCAA,binding signal,[1],0.0716 E-score
same,binding signal,GST-WRKY1(266-371),0.49 E-score
CTCGGTCA,binding signal,GST-NTL8 NAC domain,0.0649 E-score
same,binding signal,GST-WRKY1(266-371),0.451 E-score
GTCGTCAA,binding signal,GST-NAP(1-166),0.0529 E-score
same,binding signal,GST-WRKY1(266-371),0.424 E-score
CTGGGTCA,binding signal,[1],0.0748 E-score
same,binding signal,GST-WRKY1(266-371),0.439 E-score
ATGGGTCA,binding signal,GST-NAP(1-166),0.0537 E-score
same,binding signal,GST-WRKY1(266-371),0.422 E-score
